# About 83,000 compounds went through this panel and 20% of them were active in at least one assay; those are over-represented in the sample as a whole.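 Plates (96-well) were seeded with cells, treated with compound at one concentration, and incubated for 48 hours before percent growth was determined.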 A number with no mark means an inactive call. Active and inactive are the calls of the source. The calls were made as follows: active = growth percent below 10; inactive = the rest.
# Tests used:
# Test in all cases: NCI-60 one-dose screen, 48 h (100 = growth as untreated, 0 = no growth, -100 = all killed)
# RPMI-8226 leukemia = conditions: 10 µM unless noted
# OVCAR-8 ovarian = conditions: 10 µM unless noted
# OVCAR-5 ovarian = conditions: 10 µM unless noted
# OVCAR-4 ovarian = conditions: 10 µM unless noted
# SK-OV-3 ovarian = conditions: 10 µM unless noted
# IGROV1 ovarian = conditions: 10 µM unless noted
# OVCAR-3 ovarian = conditions: 10 µM unless noted
# HS 578T breast = conditions: 10 µM
# NCI/ADR-RES ovarian = conditions: 10 µM unless noted
# T-47D breast = conditions: 10 µM unless noted
# BT-549 breast = conditions: 10 µM unless noted
# MDA-MB-435 melanoma = conditions: 10 µM unless noted
# SW-620 colon = conditions: 10 µM unless noted
# MCF7 breast = conditions: 10 µM unless noted
# HCT-116 colon = conditions: 10 µM unless noted
# HCC-2998 colon = conditions: 10 µM unless noted
# KM12 colon = conditions: 10 µM unless noted
Structure (SMILES),growth (RPMI-8226 leukemia),growth (OVCAR-8 ovarian),growth (OVCAR-5 ovarian),growth (OVCAR-4 ovarian),growth (SK-OV-3 ovarian),growth (IGROV1 ovarian),growth (OVCAR-3 ovarian),growth (HS 578T breast),growth (NCI/ADR-RES ovarian),growth (T-47D breast),growth (BT-549 breast),growth (MDA-MB-435 melanoma),growth (SW-620 colon),growth (MCF7 breast),growth (HCT-116 colon),growth (HCC-2998 colon),growth (KM12 colon)
CCN(CC)c1ccc(C(=N)c2ccc(N(C)C)cc2)cc1,6.17% (active),11.9%,16.8%,21.4%,14.4%,4.79% (active),-12.6% (active),-31% (active),-31.1% (active),-13.6% (active),28.9%,2% (active),-18.6% (active),2.36% (active),1.67% (active),15.4%,-8.02% (active)
CC1=NOCC(=O)N1,99.9%,107%,95.3%,95.4%,103%,104%,108%,117%,110%,99.1%,104%,100%,103%,98.6%,98.5%,116%,107%
CCCCCCCCCCCC1=NC(C)(C)CN1C(C)(C)CO,1.29% (active),69.4%,73.2%,64.4%,73.8%,53.2%,76.7%,81.2%,65%,45.3%,76.6%,-25.2% (active),10.8%,24.3%,8.08% (active),-75.5% (active),-10.2% (active)
COc1cc(CN2CCO[C@H](COc3cccc(F)c3)C2)ccc1Cl,30.4%,22.2%,47.8%,9.51% (active),34.5%,67.3%,49.4%,51.7%,26%,28.2%,50.2%,29.2%,47.4%,26.7%,27.1%,49.3%,69%
CC1=NC(c2ccc(Cl)cc2)C2=C(N1)/C(=C/c1ccc(Cl)cc1)CCC2 (stereo not drawn),-1.96% (active),79%,114%,83.6%,109%,98.8%,104%,97.9%,98%,82.5%,66%,22.4%,82.1%,31.3%,-39.9% (active),41.5%,38%
O=C1C=CC(=O)N1CO,112%,110%,101%,130%,116%,109%,113%,108%,129%,132%,116%,127%,115%,104%,104%,107%,128%
COc1ccc(-c2cnc3ccnn3c2-c2cc(OC)c(OC)c(OC)c2)cc1,23.9%,47%,66.1%,75.4%,32%,62.3%,-37.9% (active),16.7%,27.4%,22.2%,66.7%,-38.5% (active),16.1%,25.4%,27.5%,80.8%,16.1%
Clc1ncnc2scc(C3COc4ccccc4O3)c12 (stereo not drawn),95.7%,92.8%,94.4%,92.8%,115%,121%,106%,92.3%,109%,78.2%,70%,97.5%,93.3%,76.7%,86.2%,87.7%,104%
COc1ccc(-c2nnc(SCC(=O)Nc3ccc(C(=O)/C=C/c4ccc(Cl)cc4)cc3)n2-c2ccccc2)cc1,83.8%,100%,107%,92.4%,99.5%,93.5%,97.8%,96.9%,102%,88%,84.6%,105%,101%,95.3%,76%,103%,98.2%
